According to ChEMBL document CHEMBL4888484, “Replenishing the malaria drug discovery pipeline: Screening and hit evaluation of the MMV Hit Generation Library 1 (HGL1) against asexual blood stage Plasmodium falciparum ,using a nano luciferase reporter read-out” (2022):
Screen size: about 4,800 compounds; about 420 (8.8%) showed an effect of 50% or more. The list comes from a sample in which strong results are over-represented; it also holds similar structures and randomly drawn compounds.

System: Plasmodium falciparum
Assay: Confirmatory screen in NF54 nanoGlo assay, in single point, at 2uM, 72h
Assay type: functional, Erythrocyte
Conditions: timepoint 72 hour

SMILES	% Inhibition
CCn1ccc([C@H](C)NC(=O)c2cc(C)c(C)s2)n1	-6%
CC1CN(S(=O)(=O)CC2CCOC2)c2ccc(F)cc2O1 (stereo not given)	-2%
COCCc1cc(NC(=O)Nc2sc(-c3ccccc3)nc2C)n(C)n1	14%
COc1ccc2[nH]c3c(c2c1)CC(C(=O)O)NC3c1ccc(OC)c(CN2CCN(c3ccccc3F)CC2)c1 (stereo not given)	76%
COc1ccc(-c2nnc(COc3ccc(-c4ccccc4)cc3)s2)cc1	-7%
CCOCCCNC/C=C/c1ccccc1	-5%
CC12CN(S(=O)(=O)c3ccc4c(c3)OCCO4)C3(C(=O)OCc4ccccc4)CC1CCC23C (stereo not given)	59%
Cc1cc(N2C(=O)CCS2(=O)=O)ccc1S(=O)(=O)NC1CCCC1	7%
COc1cccc(NC(=O)c2ccc3c(c2)N(C)[C@@H]2CCCCCN2C3=O)c1	5%
COc1ccccc1Nc1c(-c2cccs2)nc2ccccn12	-2%
Cc1nc2ccccc2n1C(=O)c1sc2ccccc2c1Cl	-1%
CCOc1ccc(NC(=O)c2ccc3c(c2)N(CC)[C@@H]2CCCCN2C3=O)cc1	7%
Cn1cc(C(=O)N2N=CC[C@]2(O)C(F)(F)F)cn1	1%
Cc1ccc2nc(-c3cccc(NC(=O)c4ccc5c(c4)OCO5)c3)oc2c1	-12%
Cc1ccc(C(=O)N[C@@H](C)CCc2ccccc2)cc1S(=O)(=O)N1CCN(C)CC1	-20%
O=C(Nc1ccc(-n2cncn2)cn1)c1cscn1	-18%
CC1(C)NC(=O)CC[C@@H]1NC1CC(c2cccc(F)c2)C1 (stereo not given in full)	5%
O=C(c1sc2ccccc2c1Cl)n1nnc2ccccc21	-8%
CCc1ccc([C@H]2NCCc3[nH]cnc32)nc1	29%
Cc1ccnc2nc(C(=O)N(C)c3ccc(Cl)cn3)nn12	16%
O=C(NC[C@H]1CCS(=O)(=O)C1)c1ccc2[nH]c3c(c2c1)CCCC3	-6%
CCn1cnc2c(N3CCC[C@H](c4ccncc4)C3)ncnc21	68%
CCC[C@@]1(C)C(=O)NCCN1Cc1nnc(-c2ccc(Cl)cc2)n1C	-10%
COc1cc(=O)c(C(=O)N2CCC(C(N)=O)CC2)nn1-c1ccc(F)c(F)c1	3%
CCOc1ccc(NC(=O)Cn2cnc3c(-c4cccc(OC)c4)cn(C)c3c2=O)cc1	-1%

SMILES	% Inhibition
C[C@H](Oc1ccccc1)C(=O)N1CCC(c2nc(-c3ccc4c(c3)OCO4)no2)CC1	6%
Cn1cc(C(=O)NCC2CCN(S(=O)(=O)c3cccs3)CC2)cn1	-2%
Cn1ccc(NC(=O)c2cccc3ccccc23)n1	-8%
N#Cc1nc2c(C#N)c(N)n(CCc3ccccc3)c2nc1C#N	87%
O=C(Nc1cccnc1)c1ccc(-c2ccc(Cl)c(Cl)c2)o1	91%
Cc1nn(C)cc1-c1nn(-c2nc(C3CC3)cc(C(F)(F)F)n2)c(-c2cn(C)nc2C)c1C	16%
Cc1cc2c(cc1C)[C@H](C(=O)Nc1cc(C(N)=O)ccc1Cl)CO2	-1%
COc1ccc(-c2noc(Cn3c(=O)c4ccccc4n(CC(=O)Nc4cc(C)ccc4C)c3=O)n2)cc1	0%
Cc1ccc(S(=O)(=O)N2CCN(S(C)(=O)=O)C2)cc1	0%
CC(=O)c1cccc(NC(=O)Cc2c(C)nc3nc(C4CCCCC4)nn3c2C)c1	5%
O=C(c1ccc2c(c1)OCCCO2)N1CCCCC1	-3%
COc1cccc(S(=O)(=O)N2CCC(OCCOCc3ccccc3)CC2)c1	-3%
Cc1cc(-n2c(C)cc(C(=O)Cn3c(C(F)(F)F)ccc(C(N)=O)c3=O)c2C)no1	25%
CC(C)N(C)CC1CCN(C(=O)c2cc(-c3ccccc3)c(N3CCOCC3)s2)CC1	-4%
Cc1nnc2ccc(S(=O)(=O)N(Cc3ccccc3F)c3ccccc3)cn12	-16%
Cc1cccc(NC(=O)[C@@H](C#N)C(=O)c2ncoc2C)c1	-14%
CCN1C(=O)[C@@]2(CC(=O)Nc3c2c(C)nn3-c2ncnc3nc[nH]c23)c2cc(C)ccc21	2%
CN1CCC[C@H](C(=O)Nc2nc(C3CC3)cs2)C1	-12%
O=C(Cc1cccs1)NC1CCN(c2nnc3ccc(Cl)cn23)CC1	-12%
Cc1cccc(C(=O)ON2C(=O)CCC2=O)c1	-11%
Brc1ccc2sncc2c1	-3%
Cc1noc(Cl)c1CC(=O)N1CCCC(C)(C)CC1	38%
COc1ccc2c(c1)/C(=C1/SC(C(C)=O)=C(c3ccccc3)S1)C(=S)C(C)(C)N2C(=O)Nc1ccc(Cl)c(Cl)c1	-7%
C=CCC(N)(CC=C)c1ccc(C)cc1	-6%
Cc1cc(OC[C@@H](O)CNC(C)(C)CC(C)(C)C)cc(C)c1Cl	67%

SMILES	% Inhibition
CCCCCNC(=O)NCc1ncoc1C	-1%
O=S(=O)(c1ccc(F)cc1)n1ccc(-c2cccc(OCc3ccc(Cl)cc3Cl)c2)n1	-4%
Cc1ccc(S(=O)(=O)Nc2c(S(=O)(=O)c3ccc(C)cc3)c3nc4ccccc4nc3n2CCC(C)C)cc1	98%
O=C(Nc1ccccc1)c1ccc2c(c1)C(=O)N(CCc1ccccc1)C2=O	-9%
Cc1ccc(-c2nc3ncccn3c2Nc2ccc3c(c2)OCCO3)o1	-8%
Cc1ccsc1-c1noc([C@@H]2COCCN2C)n1	-7%
Cc1ccc(C(=O)OCC(=O)Nc2ccc3c(c2)OCO3)cn1	-2%
Cc1nn(CCC(=O)NC2CCCC2)cc1Br	-10%
CC(C)c1nc(O)cc(CN2CCCCC2)n1	-8%
COc1cc(C)cc(C)c1S(=O)(=O)N(C)Cc1nnc[nH]1	4%
Cc1ccc(-c2csc(NC(=O)c3cccc(C(=O)Nc4nc(-c5ccc(C)cc5C)cs4)n3)n2)c(C)c1	-1%
CCOC(=O)c1cn(CC)c2cc(NC3CCCCC3)c(F)cc2c1=O	78%
Cc1cc(N2C(=O)CCS2(=O)=O)cc(C)c1S(=O)(=O)NCc1ccccn1	2%
O=c1c2ccccc2nnn1-c1ncc(C(F)(F)F)cc1Cl	-9%
O=C(Nc1ccncc1)c1ccc2ccccc2n1	0%
CN(CCOc1ccc(Cl)cc1Cl)[C@H]1CCS(=O)(=O)C1	-7%
COc1cccc(Cn2c(=O)c3sccc3n(CC(=O)Nc3ccc4c(c3)OCO4)c2=O)c1	10%
CCN(CCc1ccncc1)S(=O)(=O)c1ccc(N2C(=O)CCS2(=O)=O)cc1C	6%
c1coc(CNc2nc(Nc3cccc4ccccc34)nc3ccccc23)c1	20%
CCCN1CC(=O)N(c2ccc(C)cc2)[C@@H]2CS(=O)(=O)C[C@@H]21	4%
CC(C)c1ccc(-c2nn3c(C4CCN(S(C)(=O)=O)CC4)nnc3s2)cc1	-20%
CC(=O)Nc1ccc(-c2cn3c4ccccc4ccc3[n+]2C)cc1	76%
COc1ccc(C(=O)N(C(=O)c2ccc(OC)cc2)c2c3c(nc4ccccc24)CCCC3)cc1	72%
CC(=O)c1cc(-c2cc(O)cc(CC[C@H]3CCCCN3)c2)ccc1O	78%
CCCCC12CN(S(=O)(=O)c3ccccc3)CC(C)(CN(S(=O)(=O)c3ccccc3)C1)C2=O	-5%

SMILES	% Inhibition
COC1CCCCC1NC(=O)c1ccc(-c2noc(C(F)(F)F)n2)cc1 (stereo not given)	-1%
COc1cccc(-c2cc3c(N4CC=C(c5ccccc5)CC4)nccn3n2)c1	-2%
CCN(CC(C)(C)O)C(=O)C1CCCCCC1	-9%
CC(C)(C)c1ccc(-c2cc(C[C@H]3CNCC[C@H]3CC(=O)NCCN3CCOCC3)no2)cc1	9%
Cc1ccc(C(=O)N2CCCC23CCC3)nn1	-11%
CC(=O)c1cccc(S(=O)(=O)N2CCN(C(=O)c3ccc4c(c3)CCC4)CC2)c1	2%
COCc1c(Br)c(C)nc(O)c1C#N	-8%
CC(C)(NCc1ccccc1Cl)C(=O)O	4%
CCc1ccc(CN2C(=O)c3c(C(=O)OC)ncn3C[C@@]2(C)C(=O)NC2CCCCCC2)cc1	1%
CC1=CCN(C(=O)Nc2nccs2)CC1	7%
C[C@H]1CCc2c(cnc3c(C(=O)NC4CC4)cnn23)C1	-8%
CN1C2(c3ccccc3)C3C(=O)N(c4ccccc4)C(=O)C3C1(c1ccccc1)C1C(=O)N(c3ccccc3)C(=O)C12 (stereo not given)	2%
Cn1n[n+](CCCCC(Cl)(Cl)Cl)c2ccccc21	53%
O=S(=O)(Nc1cccc(-c2nnc3n2CCC3)c1)c1ccc2c(c1)OCCCO2	-12%
Brc1cccc(-c2ccc(-c3cc(-c4ccccc4)nnc3-c3ccccc3)o2)c1	31%
O=C(Nc1nncs1)c1cccc(C(=O)Nc2nncs2)n1	68%
COc1cccc(-c2nc3n(c2C(=O)NCC(C)C)CCS3(=O)=O)c1	-2%
CCN(C(C)=O)c1ccc(Cl)cc1F	-13%
N#CCC(=O)Nc1nc(-c2ccc(Oc3ccccc3)cc2)cs1	-4%
Cc1nn(C)cc1S(=O)(=O)N1CCC[C@@H]1CCc1ccccn1	-12%
O=C(c1ccc2c(c1)OCO2)N1CCn2c1nc1ccccc12	65%
CN(C)CCCNCc1ccccc1F	-2%
COc1ccc([C@@]2(C)NC(=O)N(CC(=O)N3CC(=O)Nc4ccccc43)C2=O)cc1OC	2%
COCCN(CC1CN(Cc2ccccn2)CC1c1cccc(F)c1)C(=O)COC (stereo not given)	-3%
CCCCn1nc(NC(=O)c2cc(C3CC3)[nH]n2)cc1C	-2%
